Measured values: PubChem BioAssay (Tox21)
Records with an inconclusive call do not appear. Active and inactive are the calls of the source. Unless noted, calls follow the shape of the full dose curve.

Test system: not listed separately
Experiment: cAMP Responsive Elements (CRE) small molecule agonists, cell-based qHTS assay (AID 1963590)
Details: CRE-bla HEK293T, beta-lactamase FRET ratio, 3 h; series mostly up to 92.4 µM; activation: at the top concentration
In short: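 HEK 293T cells stably bearing CRE-bla were plated at 2,000 cells per well and rested 18 h. Compounds, positive controls or DMSO were added for 3 h at 37 C. LiveBLAzer B/G substrate was then loaded for 2 h at room temperature.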
% is scaled to controls: 0 for no effect and ±100 for the full control effect.

Row | Structure (SMILES) | activation | Potency
1 | CC(C)(C)OOC(C)(C)CCC(C)(C)OOC(C)(C)C | -1.72% (inactive) | 
2 | N#CC(c1ccccc1)c1ccccc1 |  | inactive
3 | O=C(Cl)OCCOCCOC(=O)Cl | -1.48% (inactive) | 
4 | CCN(CC)C(=O)C(C)Oc1cccc2ccccc12 (stereo not given) |  | inactive
5 | CN(C)CCC#N |  | inactive
6 | CCN(CCO)CCO | -0.283% (inactive) | 
7 | O=C(NCO)NCO | -0.379% (inactive) | 
8 | Nc1c(Br)cc([N+](=O)[O-])cc1[N+](=O)[O-] | 0.483% (inactive) | 
9 | Cc1cccc(N)c1N | -3.81% (inactive) | 
10 | CC(C)C(=O)OCC(C)(C)C(OC(=O)C(C)C)C(C)C (stereo not given) |  | inactive

Test system: not listed separately
Experiment: cAMP Responsive Elements (CRE) small molecule antagonists, cell-based qHTS assay (AID 1963591; active = well fitted inhibition curve with a large enough effect in the signal ratio in the repeat runs, not every such curve was filed as active; the % refers to the signal ratio)
Details: CRE-bla HEK293T, beta-lactamase FRET ratio; series mostly up to 92.4 µM; activity change, negative = inhibition: at the top concentration
In short: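 First, CRE-bla HEK293T cells settled 18 h at 37 C. Next, compound and 0.25 uM final NKH477 were applied for 3 h. Last, LiveBLAzer B/G substrate was loaded for 2 h at room temperature.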

Row | Structure (SMILES) | activity change, negative = inhibition | Potency
11 | N#CCCO | 1.91% (inactive) | 
12 | N#Cc1ccc(Cl)cc1 | -12.9% (inactive) | 
13 | C=CCc1cc(OC)c2c(c1)OCO2 | -11.2% (inactive) | 
14 | c1ccc(-c2cccc(-c3ccccc3)c2)cc1 |  | inactive
15 | c1ccc(NNc2ccccc2)cc1 |  | inactive
16 | OCCSSCCO | 10.6% (inactive) | 
17 | CCN | -9.36% (inactive) | 
18 | N#Cc1ccc(O)cc1 | -0.587% (inactive) | 
19 | NCCOS(=O)(=O)O | -0.545% (inactive) | 
20 | O=NN(c1ccccc1)c1ccccc1 |  | inactive
21 | COC(=O)Nc1cccc(OC(=O)Nc2cccc(C)c2)c1 |  | inactive
22 | CC(Br)C(=O)O (stereo not given) |  | inactive
23 | CCN(CC)Cc1nccn1-c1ccc([N+](=O)[O-])cc1C(=O)c1ccccc1Cl | 10.5% [at 42.4 µM] (inactive) | 
24 | CCCCCCCCSC(=O)Oc1cc(Cl)nnc1-c1ccccc1 | -14.2% (inactive) | 
25 | [O-][Cl+]O | -7.94% (inactive) | 
26 | OCCOc1ccccc1 |  | inactive
27 | O=C(CCN1CC1)OCC(CO)(COC(=O)CCN1CC1)COC(=O)CCN1CC1 | -12.8% (inactive) | 
28 | CC1COC2(c3ccccc3Cl)c3cc(Cl)ccc3NC(=O)CN12 (stereo not given) | 0.2% [at 42.4 µM] (inactive) | 
29 | CC(C)(C)OOC(C)(C)CCC(C)(C)OOC(C)(C)C | -9.15% (inactive) | 
30 | N#CC(c1ccccc1)c1ccccc1 |  | inactive
31 | O=C(Cl)OCCOCCOC(=O)Cl | 5.07% (inactive) | 
32 | CCN(CC)C(=O)C(C)Oc1cccc2ccccc12 (stereo not given) |  | inactive
33 | CN(C)CCC#N |  | inactive
34 | O=C(NCO)NCO | 0.115% (inactive) | 
35 | Nc1c(Br)cc([N+](=O)[O-])cc1[N+](=O)[O-] | 5.99% (inactive) | 
36 | Cc1cccc(N)c1N | -1.37% (inactive) | 
37 | CC(C)C(=O)OCC(C)(C)C(OC(=O)C(C)C)C(C)C (stereo not given) |  | inactive

Target: Beta-2 adrenergic receptor (Homo sapiens) (UniProt P07550)
Sequence (P07550 whole entry, looked up): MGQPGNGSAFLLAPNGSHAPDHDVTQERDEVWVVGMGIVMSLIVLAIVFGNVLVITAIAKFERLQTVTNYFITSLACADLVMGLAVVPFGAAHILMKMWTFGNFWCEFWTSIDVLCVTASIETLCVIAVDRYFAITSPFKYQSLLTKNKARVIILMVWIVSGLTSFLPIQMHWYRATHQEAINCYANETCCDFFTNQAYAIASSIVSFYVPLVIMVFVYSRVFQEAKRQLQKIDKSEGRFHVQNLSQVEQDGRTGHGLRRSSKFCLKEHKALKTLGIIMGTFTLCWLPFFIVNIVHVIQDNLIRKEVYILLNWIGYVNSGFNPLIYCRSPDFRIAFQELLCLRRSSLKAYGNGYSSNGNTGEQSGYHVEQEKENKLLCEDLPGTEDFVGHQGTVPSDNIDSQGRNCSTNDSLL
Experiment: Adrenergic beta2 receptor (ADRB2) small molecule antagonists, cell-based qHTS assay (AID 1963592); also: nearly all actives have a fitted effect of over 50% in size; also: potency is read from the fitted curve at half-maximal effect
Details: CHO-ADRB2 cells, isoproterenol-stimulated cAMP HTRF ratio, 0.5 h; series mostly up to 92.4 µM; activity change, negative = inhibition: at the top concentration
In short: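 Assay format: CHO-ADRB2 cells, 18-20hr seeding at 37C/5% CO2, then compound plus 1nM isoproterenol agonist mix for 0.5hr RT. Homogeneous time-resolved fluorescence cAMP detection after 1hr, expressed as 665/615 nm ratio.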

Row | Structure (SMILES) | activity change, negative = inhibition | Potency
38 | N#CCCO | 5.11% (inactive) | 
39 | C=CCSSCC=C | -1.89% (inactive) | 
40 | N#Cc1ccc(Cl)cc1 | 2.39% (inactive) | 
41 | C=CCc1cc(OC)c2c(c1)OCO2 | -0.815% (inactive) | 
42 | c1ccc(-c2cccc(-c3ccccc3)c2)cc1 |  | inactive
43 | c1ccc(NNc2ccccc2)cc1 |  | inactive
44 | O=c1[nH]c2ccccc2n1C1CCN(CCCC(c2ccc(F)cc2)c2ccc(F)cc2)CC1 |  | 33.5 µM (active)
45 | CCCCCCCCCCn1cc[n+](C)c1 |  | inactive
46 | OCCSSCCO | -4.16% (inactive) | 
47 | CCN | -14.2% (inactive) | 
48 | N#Cc1ccc(O)cc1 | 2.27% (inactive) | 
49 | NCCOS(=O)(=O)O | -1.79% (inactive) | 
50 | O=NN(c1ccccc1)c1ccccc1 |  | inactive
51 | COC(=O)Nc1cccc(OC(=O)Nc2cccc(C)c2)c1 |  | inactive
52 | CC(Br)C(=O)O (stereo not given) |  | inactive
53 | O=S1OCC2C(CO1)C1(Cl)C(Cl)=C(Cl)C2(Cl)C1(Cl)Cl (stereo not given) | 11.1% (inactive) | 
54 | ClC(Cl)(Cl)Br |  | inactive
55 | CCN(CC)Cc1nccn1-c1ccc([N+](=O)[O-])cc1C(=O)c1ccccc1Cl | 9.34% [at 42.5 µM] (inactive) | 

Row | Structure (SMILES) | activity change, negative = inhibition | Potency
56 | Cl/C=C/CCl | -8.33% (inactive) | 
57 | CCCCCCCCSC(=O)Oc1cc(Cl)nnc1-c1ccccc1 | -5.39% (inactive) | 
58 | [O-][Cl+]O | 3.09% (inactive) | 
59 | OCCOc1ccccc1 |  | inactive
60 | CC(C)Nc1ccc(Nc2ccccc2)cc1 |  | inactive
61 | O=C(CCN1CC1)OCC(CO)(COC(=O)CCN1CC1)COC(=O)CCN1CC1 | 2.6% (inactive) | 
62 | CC(C)(C)C(O)(CCc1ccc(Cl)cc1)Cn1cncn1 (stereo not given) |  | inactive
63 | CC1COC2(c3ccccc3Cl)c3cc(Cl)ccc3NC(=O)CN12 (stereo not given) | 2.02% [at 42.5 µM] (inactive) | 
64 | CC(C)(C)OOC(C)(C)CCC(C)(C)OOC(C)(C)C | -4.77% (inactive) | 
65 | N#CC(c1ccccc1)c1ccccc1 |  | inactive
66 | O=C(Cl)OCCOCCOC(=O)Cl | -2.81% (inactive) | 
67 | CCN(CC)C(=O)C(C)Oc1cccc2ccccc12 (stereo not given) | -8.18% (inactive) | 
68 | CN(C)CCC#N |  | inactive
69 | CCN(CCO)CCO | 7.15% (inactive) | 
70 | O=C(NCO)NCO | 11% (inactive) | 
71 | Nc1c(Br)cc([N+](=O)[O-])cc1[N+](=O)[O-] | 1.83% (inactive) | 
72 | Cc1cccc(N)c1N |  | inactive
73 | CC(C)C(=O)OCC(C)(C)C(OC(=O)C(C)C)C(C)C (stereo not given) |  | inactive

Target: Beta-2 adrenergic receptor (Homo sapiens) (UniProt P07550)
Experiment: Adrenergic beta2 receptor (ADRB2) small molecule agonists, cell-based qHTS assay (AID 1963593); also: potency is read from the fitted curve at half-maximal effect;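 as to activation: CHO cells stably overexpressing human ADRB2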
Details: CHO-ADRB2 cells, cAMP HTRF, 30 min; series mostly up to 92.4 µM; activation: at the top concentration
In short: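 CHO cells stably over-expressing ADRB2 were plated overnight at 37C, then dosed with compounds plus a stimulation mix containing 100uM IBMX and 25uM Ro-20-1724 for 0.5hr at room temperature. cAMP was measured by HTRF competition, 1hr.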

Row | Structure (SMILES) | activation | Potency
74 | C=CCSSCC=C | 0.0435% (inactive) | 
75 | N#Cc1ccc(Cl)cc1 | 1.84% (inactive) | 
76 | c1ccc(-c2cccc(-c3ccccc3)c2)cc1 | -13.2% (inactive) | 
77 | CCCCCCCCCCn1cc[n+](C)c1 | 21.2% (inactive) | 
78 | OCCSSCCO | -7.12% (inactive) | 
79 | O=NN(c1ccccc1)c1ccccc1 |  | inactive
80 | COC(=O)Nc1cccc(OC(=O)Nc2cccc(C)c2)c1 | -29.1% (inactive) | 
81 | CC(Br)C(=O)O (stereo not given) | -1.4% (inactive) | 
82 | ClC1=C(Cl)C2(Cl)C3C(Cl)C(Cl)CC3C1(Cl)C2(Cl)Cl (stereo not given) |  | 54.5 µM (active)
83 | ClC(Cl)(Cl)Br | 2.86% (inactive) | 
84 | CCN(CC)Cc1nccn1-c1ccc([N+](=O)[O-])cc1C(=O)c1ccccc1Cl | -23.5% [at 42.5 µM] (inactive) | 
85 | OCCOc1ccccc1 | -7.28% (inactive) | 
86 | O=C(CCN1CC1)OCC(CO)(COC(=O)CCN1CC1)COC(=O)CCN1CC1 | 3.34% (inactive) | 
87 | CC(C)(C)C(O)(CCc1ccc(Cl)cc1)Cn1cncn1 (stereo not given) | -84.4% (inactive) | 
88 | CC1COC2(c3ccccc3Cl)c3cc(Cl)ccc3NC(=O)CN12 (stereo not given) | 21.4% [at 42.5 µM] (inactive) | 
89 | CC(C)(C)OOC(C)(C)CCC(C)(C)OOC(C)(C)C | 12.5% (inactive) | 
90 | N#CC(c1ccccc1)c1ccccc1 |  | inactive
91 | CCN(CC)C(=O)C(C)Oc1cccc2ccccc12 (stereo not given) | 14.8% (inactive) | 
92 | CCN(CCO)CCO | -29.8% (inactive) | 
93 | O=C(NCO)NCO | -36.8% (inactive) | 
94 | Cc1cccc(N)c1N | -9.97% (inactive) | 
95 | CC(C)C(=O)OCC(C)(C)C(OC(=O)C(C)C)C(C)C (stereo not given) | 10.7% (inactive) | 
